Consider 13 sequences from article PMC8384837, “Expanding the binding specificity for RNA recognition by a PUF domain”.

Holding throughout (experiment): yeast three-hybrid, YBZ-1, SC-Leu-His + 0.5 mM 3-AT, 4 days
Details in all cases: tags: N-Gal4 AD-HA kept; label: inside an RPR1-promoter hybrid RNA with tandem MS2 sites; ssRNA

For one test, the target named is PUM1 PUF domain R5-QLS (Homo sapiens, UniProt Q14671 828-1176, C1007Q;R1008L;Q1011S). In a few lines:
(§1)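 The interaction score is the log change in how often each variant appears, from input to selection. Frequencies came from PCR-amplified, Illumina-sequenced repeat regions of Pumilio-1 PUF domain libraries grown in strain YBZ-1 (LexA–MS2 coat fusion, HIS3 reporter) alongside matching RNA elements. Input plates were SC-Leu and selection plates were SC-Leu-His + 0.5 mM 3-AT, each for four days, and the log2 calculation used a pseudocount of 1 where a variant was absent.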

The next test addresses PUM1 PUF domain R5-RRW (Homo sapiens, UniProt Q14671 828-1176, C1007R;Q1011W). In outline: as §1
Another test has as its target PUM1 PUF domain R1-LRR (Homo sapiens, UniProt Q14671 828-1176, S863L;Q867R). In a few lines:
as §1

Another test addresses PUM1 PUF domain R1-SVR (Homo sapiens, UniProt Q14671 828-1176, R864V;Q867R). In a few lines: as §1
A further test has as its target PUM1 PUF domain R3-LWS (Homo sapiens, UniProt Q14671 828-1176, C935L;R936W;Q939S). In a few lines:
as §1

For the next test, the target named is PUM1 PUF domain R4-GFW (Homo sapiens, UniProt Q14671 828-1176, N971G;H972F;Q975W). In outline:
as §1

Another test concerns the target PUM1 PUF domain R4-SPM (Homo sapiens, UniProt Q14671 828-1176, N971S;H972P;Q975M). In a few lines: as §1
The target of another test is PUM1 PUF domain R4-RMT (Homo sapiens, UniProt Q14671 828-1176, N971R;H972M;Q975T). In a few lines:
as §1

The target in another test is T1, PUM1 PUF domain R6-RWC (Homo sapiens, UniProt Q14671 828-1176, N1043R;Y1044W;Q1047C).
T1 sequence: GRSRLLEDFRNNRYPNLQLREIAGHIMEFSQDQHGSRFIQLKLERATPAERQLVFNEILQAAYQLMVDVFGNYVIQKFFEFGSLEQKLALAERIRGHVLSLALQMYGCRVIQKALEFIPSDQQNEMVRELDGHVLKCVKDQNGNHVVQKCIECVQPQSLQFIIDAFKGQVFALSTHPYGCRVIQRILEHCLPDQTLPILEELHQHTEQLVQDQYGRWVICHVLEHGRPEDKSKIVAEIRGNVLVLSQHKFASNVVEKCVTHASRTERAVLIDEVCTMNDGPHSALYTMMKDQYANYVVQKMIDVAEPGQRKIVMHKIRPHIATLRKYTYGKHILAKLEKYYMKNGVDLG
In outline: as §1

Another test has as its target PUM1 PUF domain R4-RMA (Homo sapiens, UniProt Q14671 828-1176, N971R;H972M;Q975A). In a few lines:
as §1

A further test deals with PUM1 PUF domain R4-CNS (Homo sapiens, UniProt Q14671 828-1176, N971C;H972N;Q975S). In outline:
as §1

In a further test the target is PUM1 PUF domain R8-KRW (Homo sapiens, UniProt Q14671 828-1176, N1122K;Y1123R;Q1126W). In a few lines: as §1
In a further test the target is PUM1 PUF domain R2-LYL (Homo sapiens, UniProt Q14671 828-1176, N899L;Q903L). In outline: as §1
The target in the next test is PUM1 PUF domain R3-RPH (Homo sapiens, UniProt Q14671 828-1176, C935R;R936P;Q939H). In outline: as §1
In the next test the target is PUM1 PUF domain R3-RVT (Homo sapiens, UniProt Q14671 828-1176, C935R;R936V;Q939T). In a few lines:
as §1

The next test concerns the target PUM1 PUF domain R5-NKR (Homo sapiens, UniProt Q14671 828-1176, C1007N;R1008K;Q1011R). In a few lines:
as §1

The target in the next test is PUM1 PUF domain R7-RVC (Homo sapiens, UniProt Q14671 828-1176, S1079R;N1080V;E1083C). In outline: as §1
For a further test, the target named is PUM1 PUF domain R7-GRL (Homo sapiens, UniProt Q14671 828-1176, S1079G;N1080R;E1083L). In outline:
as §1

Another test concerns the target PUM1 PUF domain R4-FGR (Homo sapiens, UniProt Q14671 828-1176, N971F;H972G;Q975R). In a few lines:
as §1

A further test has as its target PUM1 PUF domain R5-KNA (Homo sapiens, UniProt Q14671 828-1176, C1007K;R1008N;Q1011A). In outline:
as §1

PUM1 PUF domain R4-CNS, sequence (Q14671 828-1176 N971C/H972N/Q975S): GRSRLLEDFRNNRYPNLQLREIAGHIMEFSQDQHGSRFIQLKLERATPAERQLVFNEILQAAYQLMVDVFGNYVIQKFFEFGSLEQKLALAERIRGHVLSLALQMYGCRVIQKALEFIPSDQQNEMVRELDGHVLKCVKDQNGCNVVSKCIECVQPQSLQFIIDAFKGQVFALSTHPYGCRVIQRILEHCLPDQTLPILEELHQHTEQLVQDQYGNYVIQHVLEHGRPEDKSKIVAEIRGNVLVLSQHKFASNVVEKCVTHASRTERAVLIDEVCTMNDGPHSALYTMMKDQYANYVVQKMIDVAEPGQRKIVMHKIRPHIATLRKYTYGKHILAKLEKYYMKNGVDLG
PUM1 PUF domain R5-RRW, sequence (Q14671 828-1176 C1007R/Q1011W): as the sequence (Q14671 828-1176 N971C/H972N/Q975S) above, with C144N, N145H, S148Q, C180R, Q184W counted along it
PUM1 PUF domain R8-KRW, sequence (Q14671 828-1176 N1122K/Y1123R/Q1126W): as the sequence (Q14671 828-1176 N971C/H972N/Q975S) above, with C144N, N145H, S148Q, N295K, Y296R, Q299W counted along it
PUM1 PUF domain R7-GRL, sequence (Q14671 828-1176 S1079G/N1080R/E1083L): as the sequence (Q14671 828-1176 N971C/H972N/Q975S) above, with C144N, N145H, S148Q, S252G, N253R, E256L counted along it
PUM1 PUF domain R5-KNA, sequence (Q14671 828-1176 C1007K/R1008N/Q1011A): as the sequence (Q14671 828-1176 N971C/H972N/Q975S) above, with C144N, N145H, S148Q, C180K, R181N, Q184A counted along it
PUM1 PUF domain R5-NKR, sequence (Q14671 828-1176 C1007N/R1008K/Q1011R): as the sequence (Q14671 828-1176 N971C/H972N/Q975S) above, with C144N, N145H, S148Q, C180N, R181K, Q184R counted along it
PUM1 PUF domain R3-RVT, sequence (Q14671 828-1176 C935R/R936V/Q939T): as the sequence (Q14671 828-1176 N971C/H972N/Q975S) above, with C108R, R109V, Q112T, C144N, N145H, S148Q counted along it
PUM1 PUF domain R3-RPH, sequence (Q14671 828-1176 C935R/R936P/Q939H): as the sequence (Q14671 828-1176 N971C/H972N/Q975S) above, with C108R, R109P, Q112H, C144N, N145H, S148Q counted along it
PUM1 PUF domain R2-LYL, sequence (Q14671 828-1176 N899L/Q903L): as the sequence (Q14671 828-1176 N971C/H972N/Q975S) above, with N72L, Q76L, C144N, N145H, S148Q counted along it
PUM1 PUF domain R4-RMA, sequence (Q14671 828-1176 N971R/H972M/Q975A): as the sequence (Q14671 828-1176 N971C/H972N/Q975S) above, with C144R, N145M, S148A counted along it
PUM1 PUF domain R7-RVC, sequence (Q14671 828-1176 S1079R/N1080V/E1083C): as the sequence (Q14671 828-1176 N971C/H972N/Q975S) above, with C144N, N145H, S148Q, S252R, N253V, E256C counted along it

For the sequence “GGCUAGAACUAGUGGAUCCCCCGGCGCCCGGCGGCUCGAGCCCGGGUAAGUGUGAAUAGUCUGCAUGCCGCCGGGCGCCAUGCCUGCAGGUCGACUCUAGAAAACAUG”, the binding signal with PUM1 PUF domain R5-QLS is 2.16 log2 enrichment (interaction score); in the test with PUM1 PUF domain R5-RRW, 0.3 log2 enrichment (interaction score).
Turning to “GGCUAGAACUAGUGGAUCCCCCGGCGCCCGGCGGCUCGAGCCCGGGUAAGUGUAAAUCGUCUGCAUGCCGCCGGGCGCCAUGCCUGCAGGUCGACUCUAGAAAACAUG”, the binding signal is 2.97 log2 enrichment (interaction score) with PUM1 PUF domain R1-LRR and 3.35 log2 enrichment (interaction score) with PUM1 PUF domain R1-SVR.
Take “GGCUAGAACUAGUGGAUCCCCCGGCGCCCGGCGGCUCGAGCCCGGGUAAGUGUAAAUAGUCUGCAUGCCGCCGGGCGCCAUGCCUGCAGGUCGACUCUAGAAAACAUG”: the binding signal is 4.31 log2 enrichment (interaction score) with PUM1 PUF domain R3-LWS; 4.78 log2 enrichment (interaction score) with PUM1 PUF domain R4-GFW; 3.49 log2 enrichment (interaction score) with PUM1 PUF domain R4-SPM; 0.83 log2 enrichment (interaction score) with PUM1 PUF domain R5-QLS; 3.47 log2 enrichment (interaction score) with PUM1 PUF domain R4-RMT; 4.89 log2 enrichment (interaction score) in the test with PUM1 PUF domain R6-RWC. In addition, the binding signal with PUM1 PUF domain R4-RMA was 4.05 log2 enrichment (interaction score); with PUM1 PUF domain R4-CNS it was 0.73 log2 enrichment (interaction score); in the test with PUM1 PUF domain R8-KRW, 1.73 log2 enrichment (interaction score); with PUM1 PUF domain R5-RRW it was 0.79 log2 enrichment (interaction score).
In the case of “GGCUAGAACUAGUGGAUCCCCCGGCGCCCGGCGGCUCGAGCCCGGGUAAGUGUAAAUUGUCUGCAUGCCGCCGGGCGCCAUGCCUGCAGGUCGACUCUAGAAAACAUG”, in the test with PUM1 PUF domain R1-LRR, the binding signal was 2.97 log2 enrichment (interaction score).
“GGCUAGAACUAGUGGAUCCCCCGGCGCCCGGCGGCUCGAGCCCGGGUAAGUGUAAGUAGUCUGCAUGCCGCCGGGCGCCAUGCCUGCAGGUCGACUCUAGAAAACAUG”: the binding signal with PUM1 PUF domain R3-LWS is 6.62 log2 enrichment (interaction score).
As to “GGCUAGAACUAGUGGAUCCCCCGGCGCCCGGCGGCUCGAGCCCGGGUAAGUGUAAAAAGUCUGCAUGCCGCCGGGCGCCAUGCCUGCAGGUCGACUCUAGAAAACAUG”, in the test with PUM1 PUF domain R2-LYL, the binding signal is 3.33 log2 enrichment (interaction score).
As for “GGCUAGAACUAGUGGAUCCCCCGGCGCCCGGCGGCUCGAGCCCGGGUAAGCGUAAAUAGUCUGCAUGCCGCCGGGCGCCAUGCCUGCAGGUCGACUCUAGAAAACAUG”, the binding signal with PUM1 PUF domain R8-KRW was 3.21 log2 enrichment (interaction score).
As for “GGCUAGAACUAGUGGAUCCCCCGGCGCCCGGCGGCUCGAGCCCGGGUAAGUGUAAUUAGUCUGCAUGCCGCCGGGCGCCAUGCCUGCAGGUCGACUCUAGAAAACAUG”, the binding signal was 4.58 log2 enrichment (interaction score) with PUM1 PUF domain R3-LWS, 3.26 log2 enrichment (interaction score) with PUM1 PUF domain R3-RPH and 2.47 log2 enrichment (interaction score) with PUM1 PUF domain R3-RVT.
As to “GGCUAGAACUAGUGGAUCCCCCGGCGCCCGGCGGCUCGAGCCCGGGUAAGUGUUAAUAGUCUGCAUGCCGCCGGGCGCCAUGCCUGCAGGUCGACUCUAGAAAACAUG”, the binding signal with PUM1 PUF domain R5-NKR was 5.24 log2 enrichment (interaction score); with PUM1 PUF domain R5-RRW, 3.67 log2 enrichment (interaction score).
Turning to “GGCUAGAACUAGUGGAUCCCCCGGCGCCCGGCGGCUCGAGCCCGGGUAAGUUUAAAUAGUCUGCAUGCCGCCGGGCGCCAUGCCUGCAGGUCGACUCUAGAAAACAUG”, the binding signal with PUM1 PUF domain R7-RVC was 2.88 log2 enrichment (interaction score); in the test with PUM1 PUF domain R7-GRL, 2.75 log2 enrichment (interaction score).
In the case of “GGCUAGAACUAGUGGAUCCCCCGGCGCCCGGCGGCUCGAGCCCGGGUAAGUGUAUAUAGUCUGCAUGCCGCCGGGCGCCAUGCCUGCAGGUCGACUCUAGAAAACAUG”, the binding signal was 4.86 log2 enrichment (interaction score) in the test with PUM1 PUF domain R4-GFW, 2.32 log2 enrichment (interaction score) with PUM1 PUF domain R4-FGR, 3.22 log2 enrichment (interaction score) with PUM1 PUF domain R4-SPM and 3.64 log2 enrichment (interaction score) in the test with PUM1 PUF domain R4-CNS.
In the case of “GGCUAGAACUAGUGGAUCCCCCGGCGCCCGGCGGCUCGAGCCCGGGUAAGUGUCAAUAGUCUGCAUGCCGCCGGGCGCCAUGCCUGCAGGUCGACUCUAGAAAACAUG”, the binding signal is 2.79 log2 enrichment (interaction score) with PUM1 PUF domain R5-KNA and 3.43 log2 enrichment (interaction score) with PUM1 PUF domain R5-RRW.
Take “GGCUAGAACUAGUGGAUCCCCCGGCGCCCGGCGGCUCGAGCCCGGGUAAGUGUACAUAGUCUGCAUGCCGCCGGGCGCCAUGCCUGCAGGUCGACUCUAGAAAACAUG”: the results for the binding signal with PUM1 PUF domain R4-FGR, with PUM1 PUF domain R4-SPM and with PUM1 PUF domain R4-CNS were 2.88 log2 enrichment (interaction score), 0.15 log2 enrichment (interaction score) and 2.9 log2 enrichment (interaction score), respectively.
